Reference: PubChem BioAssay
Inconclusive results are not listed. The source made the active and inactive calls.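 Rule for the calls, unless noted: active = compound that reduces growth-factor-driven endothelial tube area in a mixed cell culture, no cutoff stated; inactive = the rest.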

Experiments:
[1] = stimulators of insulin release from INS-1E, primary screen, cell-based, 5 mM glucose, NPC library (AID 1117329;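 active = compound raises insulin release from rat beta cells at 5 mM glucose, no numeric limit stated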); conditions: rat INS-1E insulin secretion, at 10 µM, stronger effect = higher value
[2] = growth inhibition of GSK3B-pretreated HCT116 cells – cell-based, CellTiter-Glo, 0.2 to 20 µM (AID 1117336;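 active = compounds lowering colon cancer cell viability after pretreatment blocking the GSK3B kinase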); conditions: HCT116 viability after GSK3B inhibitor, at 20 µM, stronger effect = higher value
[3] = inhibition of endothelial tube formation, primary screen, imaging, VEGF stimulated, CD31 staining, tube area, NPC library (AID 1117340); conditions: VEGF-stimulated ADSC/ECFC co-culture, at 10 µM, stronger effect = higher value
[4] = glucagon-like peptide 1 release enhancers, primary assay, NCI-H716 cell line, NPC library (AID 1117341;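 active = compound raises GLP1 secretion from the human gut endocrine cells, with no numeric limit stated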); conditions: NCI-H716 cells, at 10 µM, stronger effect = higher value
[5] = HCT116 colon cancer cell growth inhibition, primary screen, CellTiter-Glo luminescence, NPC library (AID 1117342;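 active = compounds that lower survival of HCT116 colon cancer cells in the luminescence readout, no numeric limit stated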); conditions: at 20 µM (top of the series)
[6] = CellTiter-Glo luminescent readout of SW480 viability loss, NPC library primary (AID 1117343;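 active = compounds that lower viability of the colon cancer cells in the luminescence readout, with no numeric limit stated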); conditions: CellTiter-Glo luminescence; at 20 µM (top of the series)
[7] = decreased DLD-1 cellular survival, CellTiter-Glo luminescent readout, NPC compound collection, primary HTS (AID 1117346;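 active = compounds that lower survival of DLD-1 colon cancer cells in the luminescence readout, no cutoff given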); conditions: DLD-1 viability, CellTiter-Glo luminescence; at 20 µM (top of the series)
[8] = biological target: 6-phosphogluconate dehydrogenase, decarboxylating (Homo sapiens) (UniProt P52209); assay: 6PGD enzyme inhibitors, primary screen, biochemical, human, recombinant enzyme, NADPH absorbance (AID 1159550;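 active = at least 20% inhibition of 6-phosphogluconate dehydrogenase activity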); conditions: recombinant 6PGD, NADPH absorbance 341 nm; at 10 µM; stronger effect = higher value
[9] = differential killing of epithelial or mesenchymal cells, primary screen, imaging, PC-3E GFP, TEM4-18 mCherry, co-culture (AID 1345086;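 active = compounds killing one labelled cell type while sparing the other, by normalised counts and ratio limits, not self-fluorescent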;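 for all read-outs here: cells exposed to compound for 72 h before imaging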;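 for red/green cell ratio (normalised): normalised mesenchymal count divided by normalised epithelial count so high means epithelial killing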); conditions: imaging cell counts, at 1 µM; for red/green cell ratio (normalised): actives lie on both sides, counts scaled to control wells, 1 = unselective
[10] = test system: Aerobactin synthetase IucA (Klebsiella pneumoniae); assay: IucA aerobactin synthetase inhibitors, biochemical, Tocris library, absorbance (AID 1345561; call rule not given here;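 note: 100% = enzyme without compound and 0% = no enzyme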); conditions: purified IucA enzyme assay, absorbance (OD) read-out; stronger effect = lower value;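 tested at 8 µM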
[11] = growth inhibition of DIPG glioma cells, dose response, cell-based, SU-DIPG-XIII, MIPE4.0, CellTiter-Glo, qHTS (AID 1347061; cut-off not given, nearly all actives have AC50 up to about 37 µM;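 note: cells exposed to compound for 48 hours before readout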); conditions: SU-DIPG-XIII viability, CellTiter-Glo ATP luminescence
[12] = growth inhibition of DIPG glioma cells, dose response, cell-based, JHH-DIPG-1, MIPE4.0, CellTiter-Glo, qHTS (AID 1347062; cut-off not given, nearly all actives have AC50 up to about 27 µM); conditions: JHH-DIPG-1 viability, CellTiter-Glo ATP luminescence
[13] = growth inhibition of DIPG glioma cells, dose response, cell-based, SU-DIPG-XVII, MIPE5.0, CellTiter-Glo, qHTS (AID 1347060; cut-off not given, nearly all actives have AC50 up to about 26 µM;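 for AC50: cells exposed to compound for 48 hours before viability readout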); conditions: SU-DIPG-XVII viability, CellTiter-Glo ATP luminescence
[14] = growth inhibition of DIPG glioma cells, dose response, cell-based, SU-DIPG-XIII, MIPE5.0, CellTiter-Glo, qHTS (AID 1347064; cut-off not given, nearly all actives have AC50 up to about 23 µM;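 for AC50: cells exposed to compound for 48 hours before the viability read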); conditions: SU-DIPG-XIII viability, CellTiter-Glo ATP luminescence
[15] = growth inhibition of DIPG glioma cells, dose response, cell-based, SU-DIPG-IV, MIPE4.0, CellTiter-Glo, qHTS (AID 1347063; cut-off not given, nearly all actives have AC50 up to about 30 µM;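 note: compound exposure lasted 48 hours before the viability readout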); conditions: SU-DIPG-IV viability, CellTiter-Glo ATP luminescence
[16] = measured here: epithelial PC-3E GFP cell survival
[17] = measured here: mesenchymal TEM4-18 mCherry cell survival

Chain of 6-phosphogluconate dehydrogenase, decarboxylating (Homo sapiens) (P52209 whole entry, looked up): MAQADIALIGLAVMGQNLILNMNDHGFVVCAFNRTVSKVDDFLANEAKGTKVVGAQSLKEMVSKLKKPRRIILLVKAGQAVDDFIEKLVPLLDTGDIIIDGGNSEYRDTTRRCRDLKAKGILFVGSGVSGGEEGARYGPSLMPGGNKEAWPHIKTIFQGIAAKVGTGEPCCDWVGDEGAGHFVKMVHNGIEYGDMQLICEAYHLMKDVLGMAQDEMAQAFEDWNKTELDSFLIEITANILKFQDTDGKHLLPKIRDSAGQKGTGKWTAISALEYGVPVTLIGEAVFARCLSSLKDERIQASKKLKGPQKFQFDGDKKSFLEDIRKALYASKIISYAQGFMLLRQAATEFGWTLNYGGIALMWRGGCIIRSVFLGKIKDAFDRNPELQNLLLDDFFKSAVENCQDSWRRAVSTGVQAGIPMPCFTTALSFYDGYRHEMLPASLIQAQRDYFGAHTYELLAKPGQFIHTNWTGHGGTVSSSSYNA

With `c1ccc(CN(CC2=NCCN2)c2ccccc2)cc1` the insulin secretion stimulation [1] was 11.3% (inactive), the viability decrease [2] was -68.5% (inactive) and the tube area decrease [3] was 23.2% (inactive). For the same molecule, the GLP1 secretion stimulation [4] was -1.9% (inactive), the inhibition of viability [5] was 15.7% (inactive) and the viability decrease (inhibition) [6] was 22% (inactive). For the same molecule, the viability decrease (inhibition) [7] was 0.7% (inactive), the inhibition [8] was -4.52% (inactive) and the red/green cell ratio (normalised) [9] was 1.08 (inactive). The normalised cell number [9, 16] was 1.24, the normalised cell number [9, 17] was 1.34 and the remaining activity [10] was 98.2% (inactive).

With `O=C(O)CCC(=O)c1ccc(-c2ccccc2)cc1` the insulin secretion stimulation [1] was 1.1% (inactive), the viability decrease [2] was -13% (inactive) and the tube area decrease [3] was 14.5% (inactive). For the same molecule, the GLP1 secretion stimulation [4] was 0.1% (inactive), the inhibition of viability [5] was 12.7% (inactive) and the viability decrease (inhibition) [6] was 13.6% (inactive). The viability decrease (inhibition) [7] was 0.4% (inactive), the inhibition [8] was 8.67% (inactive) and the red/green cell ratio (normalised) [9] was 1.07 (inactive). It also gave a normalised cell number [9, 16] of 1.07 and a normalised cell number [9, 17] of 1.15.

For `Cc1nc2sccn2c(=O)c1CCN1CCC(=C(c2ccc(F)cc2)c2ccc(F)cc2)CC1`, the insulin secretion stimulation [1] was 2% (inactive), the viability decrease [2] was 86.2% (active) and the tube area decrease [3] was 28.7% (inactive). The GLP1 secretion stimulation [4] was 10.9% (inactive), the inhibition of viability [5] was 90.6% (active) and the viability decrease (inhibition) [6] was 133% (active). For the same molecule, the viability decrease (inhibition) [7] was 105% (active), the inhibition [8] was 13.5% (inactive) and the red/green cell ratio (normalised) [9] was 1.18 (inactive). The normalised cell number [9, 16] was 1.16, the normalised cell number [9, 17] was 1.38 and the remaining activity [10] was 122% (inactive).

In the case of `CC(=O)Oc1ccc(C(c2ccc(OC(C)=O)cc2)c2ccccn2)cc1`, the insulin secretion stimulation [1] is reported as 2.65% (inactive), the viability decrease [2] is reported as 41.4% (inactive) and the tube area decrease [3] is reported as 15.6% (inactive). For the same molecule, the GLP1 secretion stimulation [4] was 5.8% (inactive), the inhibition of viability [5] was 67.8% (active) and the viability decrease (inhibition) [6] was -6% (inactive). The viability decrease (inhibition) [7] was 53.5% (active), the inhibition [8] was 4.53% (inactive) and the red/green cell ratio (normalised) [9] was 0.85 (inactive). For the same molecule, the normalised cell number [9, 16] was 1.24 and the normalised cell number [9, 17] was 1.06.

For `O=C1OC(c2ccc(O)cc2)(c2ccc(O)cc2)c2ccccc21`, the insulin secretion stimulation [1] was 11.5% (inactive), the viability decrease [2] was 31.1% (inactive) and the tube area decrease [3] was 14.1% (inactive). For the same molecule, the GLP1 secretion stimulation [4] was 11.8% (inactive), the inhibition of viability [5] was 12% (inactive) and the viability decrease (inhibition) [6] was 80.7% (active). The viability decrease (inhibition) [7] was 43.5% (inactive), the inhibition [8] was -2.11% (inactive) and the red/green cell ratio (normalised) [9] was 1.12 (inactive). The normalised cell number [9, 16] was 0.94 and the normalised cell number [9, 17] was 1.05.

With `CC(=O)Nc1ccc(O)cc1` the insulin secretion stimulation [1] was -0.1% (inactive), the viability decrease [2] was 9.25% (inactive) and the tube area decrease [3] was -15.2% (inactive). The GLP1 secretion stimulation [4] was 1.9% (inactive), the inhibition of viability [5] was 1.2% (inactive) and the viability decrease (inhibition) [6] was 34.3% (inactive). The viability decrease (inhibition) [7] was 3.3% (inactive), the inhibition [8] was 13.8% (inactive) and the red/green cell ratio (normalised) [9] was 1.05 (inactive). The normalised cell number [9, 16] was 1.11, the normalised cell number [9, 17] was 1.16 and the remaining activity [10] was 121% (inactive). For the same molecule, the outcome [11] was “inactive” and the outcome [12] was “inactive”.

In the case of `COC(=O)Nc1nc2ccc(C(=O)c3cccs3)cc2[nH]1`, the insulin secretion stimulation [1] is reported as -0.3% (inactive), the viability decrease [2] is reported as 69.2% (active) and the tube area decrease [3] is reported as 105% (active). For the same molecule, the GLP1 secretion stimulation [4] was -3.1% (inactive), the inhibition of viability [5] was 60.8% (active) and the viability decrease (inhibition) [6] was 22.9% (inactive). The viability decrease (inhibition) [7] was 58.6% (active), the inhibition [8] was -7.55% (inactive) and the red/green cell ratio (normalised) [9] was 1.09 (inactive). The normalised cell number [9, 16] was 0.15, the normalised cell number [9, 17] was 0.17 and the remaining activity [10] was 122% (inactive). For the same molecule, the AC50 [13] was 148 nM (active) and the AC50 [14] was 833 nM (active).

In the case of `CC1=NN(c2ccccc2)C(=O)C1`, the insulin secretion stimulation [1] is reported as -2.2% (inactive), the viability decrease [2] is reported as 10.2% (inactive) and the tube area decrease [3] is reported as 6.7% (inactive). For the same molecule, the GLP1 secretion stimulation [4] was 3.5% (inactive), the inhibition of viability [5] was 2.1% (inactive) and the viability decrease (inhibition) [6] was 33.2% (inactive). For the same molecule, the viability decrease (inhibition) [7] was 12.2% (inactive), the inhibition [8] was 13.6% (inactive) and the red/green cell ratio (normalised) [9] was 0.88 (inactive). For the same molecule, the normalised cell number [9, 16] was 1.15, the normalised cell number [9, 17] was 1.01 and the remaining activity [10] was 85.6% (inactive). The outcome [13] was “inactive”, the outcome [11] was “inactive” and the outcome [12] was “inactive”. The outcome [15] was “inactive” and the outcome [14] was “inactive”.

For `CC(C)NCC(O)c1ccc2ccccc2c1` (stereo unspecified), the insulin secretion stimulation [1] was 9.8% (inactive), the viability decrease [2] was 6.6% (inactive) and the tube area decrease [3] was -11.2% (inactive). The GLP1 secretion stimulation [4] was 1.5% (inactive), the inhibition of viability [5] was 26.4% (inactive) and the viability decrease (inhibition) [6] was 20.9% (inactive). For the same molecule, the viability decrease (inhibition) [7] was 19.4% (inactive), the inhibition [8] was 8.21% (inactive) and the red/green cell ratio (normalised) [9] was 1.02 (inactive). The normalised cell number [9, 16] was 1.05, the normalised cell number [9, 17] was 1.07 and the remaining activity [10] was 94.1% (inactive).

For `COc1ccc(CN(CCN(C)C)c2ccccn2)cc1`, the insulin secretion stimulation [1] was 68.9% (active), the viability decrease [2] was 3.3% (inactive) and the tube area decrease [3] was 14.4% (inactive). The GLP1 secretion stimulation [4] was 1.2% (inactive), the inhibition of viability [5] was -7.7% (inactive) and the viability decrease (inhibition) [6] was 22.5% (inactive). The viability decrease (inhibition) [7] was -34.8% (inactive), the inhibition [8] was 4.83% (inactive) and the red/green cell ratio (normalised) [9] was 1.1 (inactive). The normalised cell number [9, 16] was 1.02, the normalised cell number [9, 17] was 1.12 and the remaining activity [10] was 118% (inactive).

With `Cc1cc(C(C)(C)C)c(O)c(C(C)(C)C)c1` the insulin secretion stimulation [1] was -0.6% (inactive), the viability decrease [2] was -7.15% (inactive) and the tube area decrease [3] was -2.9% (inactive). The GLP1 secretion stimulation [4] was 14.2% (inactive), the inhibition of viability [5] was 10.4% (inactive) and the viability decrease (inhibition) [6] was 3.9% (inactive). The viability decrease (inhibition) [7] was -5.5% (inactive), the inhibition [8] was 14.6% (inactive) and the red/green cell ratio (normalised) [9] was 0.93 (inactive). For the same molecule, the normalised cell number [9, 16] was 1.01 and the normalised cell number [9, 17] was 0.94.

In the case of `CC1CCC(NC(=O)N(CCCl)N=O)CC1` (stereo unspecified), the insulin secretion stimulation [1] is reported as 2% (inactive), the viability decrease [2] is reported as -24.4% (inactive) and the tube area decrease [3] is reported as 25.1% (inactive). For the same molecule, the GLP1 secretion stimulation [4] was 1.7% (inactive), the inhibition of viability [5] was -2.27% (inactive) and the viability decrease (inhibition) [6] was 12.6% (inactive). The viability decrease (inhibition) [7] was -14.1% (inactive), the inhibition [8] was 2.66% (inactive) and the red/green cell ratio (normalised) [9] was 1.17 (inactive). For the same molecule, the normalised cell number [9, 16] was 1.17 and the normalised cell number [9, 17] was 1.37.

In the case of `CSc1ccc2c(c1)C(N1CCN(C)CC1)Cc1ccccc1S2` (stereo unspecified), the insulin secretion stimulation [1] is reported as 30.7% (active), the viability decrease [2] is reported as 111% (active) and the tube area decrease [3] is reported as 61.8% (active). For the same molecule, the GLP1 secretion stimulation [4] was 19.2% (inactive), the inhibition of viability [5] was 113% (active) and the viability decrease (inhibition) [6] was 132% (active). The viability decrease (inhibition) [7] was 102% (active), the inhibition [8] was -11.1% (inactive) and the red/green cell ratio (normalised) [9] was 1.1 (inactive). For the same molecule, the normalised cell number [9, 16] was 0.72, the normalised cell number [9, 17] was 0.79 and the remaining activity [10] was 107% (inactive).

In the case of `COc1ccc2[nH]cc(CCNC(C)=O)c2c1`, the insulin secretion stimulation [1] is reported as -2.5% (inactive), the viability decrease [2] is reported as -6.45% (inactive) and the tube area decrease [3] is reported as -3.4% (inactive). For the same molecule, the GLP1 secretion stimulation [4] was 4.5% (inactive), the inhibition of viability [5] was -6.9% (inactive) and the viability decrease (inhibition) [6] was 20.8% (inactive). The viability decrease (inhibition) [7] was 7.55% (inactive), the inhibition [8] was 6.51% (inactive) and the red/green cell ratio (normalised) [9] was 1.02 (inactive). For the same molecule, the normalised cell number [9, 16] was 0.84, the normalised cell number [9, 17] was 0.86 and the remaining activity [10] was 102% (inactive). The outcome [13] was “inactive”, the outcome [11] was “inactive” and the outcome [12] was “inactive”. The outcome [14] was “inactive”.
